Screening data (PubChem)
Compounds with a hit are over-represented: about 4.3% of the library has one in this group of screens.
HGIII-sPLA2 inh: human group III sPLA2 inhibitors, primary screen, biochemical, QFRET, BODIPY PC-A2 liposome substrate; Group 3 secretory phospholipase A2 (Homo sapiens), Q9NZ20; QFRET BODIPY PC-A2 liposome hydrolysis, fluorescence; inhibition, % at 12.2 µM; 0.56% of 370,000 active; AID 743126, 2013;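 active = inhibition above mean plus 3 SD of compounds lying within the high and low control bounds, cut at about 19% in these data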
ADAM10 inh: human ADAM10 inhibitors, primary screen, biochemical, QFRET, HTS; AID 720582, 2013; 0.62% of 370,000 active; inhibition, % at 7 µM; Disintegrin and metalloproteinase domain-containing protein 10 (Homo sapiens), O14672; recombinant ADAM10, EDANS/DABCYL FRET peptide cleavage, 3 h;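 active = inhibition above a per-campaign cutoff equal to the mean of compounds falling between control-based bounds plus 3 SD, cut at about 20% in these data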
FAS-TE inh: FAS thioesterase domain inhibitors, primary screen, biochemical, fluorescence intensity, uHTS | recombinant FAS-TE, OMFH fluorogenic substrate, fluorescence endpoint | inhibition, % at 15 µM | 0.67% of 360,000 active;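 active = compounds whose normalised, plate-corrected inhibition of enzyme fluorescence in the single-dose primary screen is 50% or more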
ADAM17 inh: ADAM17 inhibitors, primary screen, biochemical, QFRET | recombinant ADAM17, EDANS/DABCYL FRET peptide cleavage | inhibition, % at 6.95 µM | 0.83% of 370,000 active;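 active = inhibition above the mean of compounds lying between control limits plus 3 SD, set per campaign, cut at about 8.5% in these data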
Target sequence (P78536 215-824 limits assumed): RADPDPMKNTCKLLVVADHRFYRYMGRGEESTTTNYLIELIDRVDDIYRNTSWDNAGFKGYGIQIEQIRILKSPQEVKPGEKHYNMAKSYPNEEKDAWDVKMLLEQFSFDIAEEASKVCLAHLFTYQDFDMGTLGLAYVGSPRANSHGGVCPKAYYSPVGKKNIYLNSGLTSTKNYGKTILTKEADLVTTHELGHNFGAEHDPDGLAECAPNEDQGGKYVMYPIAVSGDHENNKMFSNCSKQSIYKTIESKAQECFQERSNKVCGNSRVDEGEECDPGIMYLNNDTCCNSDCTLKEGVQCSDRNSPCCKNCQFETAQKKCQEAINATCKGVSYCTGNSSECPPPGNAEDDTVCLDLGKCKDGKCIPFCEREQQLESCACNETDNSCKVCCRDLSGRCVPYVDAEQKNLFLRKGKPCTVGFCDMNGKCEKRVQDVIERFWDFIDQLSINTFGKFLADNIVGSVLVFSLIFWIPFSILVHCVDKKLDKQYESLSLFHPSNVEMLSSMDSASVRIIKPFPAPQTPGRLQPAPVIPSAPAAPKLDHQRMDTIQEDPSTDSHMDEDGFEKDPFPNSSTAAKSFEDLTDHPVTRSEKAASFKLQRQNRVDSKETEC
NR3A LBD binder: binders of NR3A ligand-binding domain, primary screen, biophysical, differential scanning fluorimetry, uHTS; NR3A LBD differential scanning fluorimetry, Tm shift; 0% = protein alone, 100% = glycine-bound protein; Tm shift relative to glycine control, % at 25 µM; 2.5% of 340,000 active; AID 1259313, 2017;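 active = melting temperature shift of at least 10% of the positive control shift, at one fixed dose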
ADAM10 ctr: ADAM10 inhibitors, counter-screen for ADAM17 exosite inhibitor project, biochemical, FRET, human ADAM10 | shares compounds with ADAM17 inh | recombinant ADAM10, EDANS/DABCYL FRET peptide cleavage, 3 h | inhibition, % at 6.95 µM | 47% of 2,900 active | AID 743256, 2014;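 active = mean inhibition over the triplicate runs exceeds the activity threshold set in the earlier primary screen, cut at about 20% in these data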
ADAM17 confirm: ADAM17 inhibitors, hit retest, confirmation, biochemical, QFRET peptide cleavage | shares compounds with ADAM17 inh | recombinant ADAM17, EDANS/DABCYL QFRET peptide cleavage | inhibition, % at 6.95 µM | 65% of 2,900 active | AID 743257, 2014;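 active = mean inhibition across replicates above the hit cutoff set in the primary screen, cut at about 8.5% in these data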
Hits are given with their value.

Results for CCc1cc(C(=O)OC)c(NC(=O)C2CC(=O)NN2Cc2ccccc2)s1 (configuration not stated) ?
HGIII-sPLA2 inh: inactive; ADAM10 inh: inactive; FAS-TE inh: inactive; ADAM17 inh: 9.3; NR3A LBD binder: inactive; ADAM10 ctr: inactive; ADAM17 confirm: 14.6

Results for Cc1cc(C(=O)COC(=O)CC2Sc3ccccc3NC2=O)c(C)n1-c1ccc(Br)cc1 (configuration not stated) ?
HGIII-sPLA2 inh: inactive; ADAM10 inh: inactive; FAS-TE inh: inactive; ADAM17 inh: 8.8; NR3A LBD binder: inactive; ADAM10 ctr: inactive; ADAM17 confirm: inactive

What do the screens show for `C=CC[C@@H]1NN2C(=O)[C@@H](C)[C@@H]3c4ccccc4C=NN3[C@@H]2c2ccccc21`?
HGIII-sPLA2 inh: inactive; ADAM10 inh: inactive; ADAM17 inh: inactive

Results for CCOC(=O)C1=C(O)/C(=C\c2sccc2C)N=C1C ?
HGIII-sPLA2 inh: inactive; ADAM10 inh: inactive; FAS-TE inh: inactive; ADAM17 inh: inactive; NR3A LBD binder: inactive

What do the screens show for `Cc1ccccc1C(=O)NC1CCCCN(C)C1=O` (configuration not stated)?
HGIII-sPLA2 inh: inactive; ADAM10 inh: inactive; ADAM17 inh: inactive

Results for Cn1nc(C(F)(F)F)c(C(=O)Nc2ccc(F)cc2F)c1Sc1cccc(C(F)(F)F)c1 ?
HGIII-sPLA2 inh: inactive; ADAM10 inh: inactive; FAS-TE inh: inactive; ADAM17 inh: 9.8; NR3A LBD binder: inactive; ADAM10 ctr: inactive; ADAM17 confirm: inactive

Results for COc1cccc(C(=O)COc2cccc(NC(=O)c3ccco3)c2)c1 ?
HGIII-sPLA2 inh: inactive; ADAM10 inh: inactive; FAS-TE inh: inactive; ADAM17 inh: 9.2; NR3A LBD binder: inactive; ADAM10 ctr: inactive; ADAM17 confirm: inactive

How did O=C(/C=C(/c1ccc(Cl)cc1)n1cncn1)c1ccccc1 do in these assays?
HGIII-sPLA2 inh: inactive; ADAM10 inh: inactive; FAS-TE inh: inactive; ADAM17 inh: 9.7; NR3A LBD binder: inactive; ADAM10 ctr: inactive; ADAM17 confirm: inactive

Results for C[C@H](CO)N1C[C@H](C)[C@@H](CN(C)C(=O)Nc2ccnc(N3CCOCC3)c2)OCc2cn(nn2)CCCC1=O ?
HGIII-sPLA2 inh: inactive; ADAM10 inh: inactive; ADAM17 inh: inactive

What do the screens show for `CC1CCN(CCCCOc2cccc(Br)c2)CC1`?
HGIII-sPLA2 inh: inactive; ADAM10 inh: inactive; FAS-TE inh: inactive; ADAM17 inh: inactive; NR3A LBD binder: inactive

Results for O=C(NCC1CCCO1)c1cnn2c1NC(c1ccccc1)CC2C(F)(F)F (configuration not stated) ?
HGIII-sPLA2 inh: inactive; ADAM10 inh: inactive; FAS-TE inh: inactive; ADAM17 inh: 11; NR3A LBD binder: inactive; ADAM10 ctr: inactive; ADAM17 confirm: inactive

How did O=C(C(=O)N(Cc1ccccc1)Cc1ccccc1)c1c(-c2ccccc2)[nH]c2ccccc12 do in these assays?
HGIII-sPLA2 inh: inactive; ADAM10 inh: 22.0; FAS-TE inh: inactive; ADAM17 inh: 10.9; NR3A LBD binder: inactive; ADAM10 ctr: 41.9; ADAM17 confirm: 22.4

Results for COc1ccc(Cl)cc1NC(=S)NCc1ccccn1 ?
HGIII-sPLA2 inh: inactive; ADAM10 inh: inactive; FAS-TE inh: inactive; ADAM17 inh: 8.7; NR3A LBD binder: inactive; ADAM10 ctr: inactive; ADAM17 confirm: inactive

What do the screens show for `CCNC(=S)N/N=C/c1cn(Cc2ccccc2F)c2ccccc12`?
HGIII-sPLA2 inh: inactive; ADAM10 inh: inactive; FAS-TE inh: inactive; ADAM17 inh: 9.1; NR3A LBD binder: inactive; ADAM10 ctr: inactive; ADAM17 confirm: 20.5

How did Cc1ccc(-c2[nH]nc(N)c2N=Nc2ccccc2C)cc1 do in these assays?
HGIII-sPLA2 inh: inactive; ADAM10 inh: inactive; FAS-TE inh: inactive; ADAM17 inh: 9.7; NR3A LBD binder: 44; ADAM10 ctr: 25; ADAM17 confirm: 16

Results for COC(=O)[C@H](CC(C)C)N(CCCc1cn(CC2CCCCC2)nn1)S(=O)(=O)c1ccccc1Br ?
HGIII-sPLA2 inh: inactive; ADAM10 inh: inactive; ADAM17 inh: inactive

How did COc1cc(OC)cc(-c2cn[nH]c2N)c1 do in these assays?
HGIII-sPLA2 inh: inactive; ADAM10 inh: inactive; FAS-TE inh: inactive; ADAM17 inh: 9.1; NR3A LBD binder: inactive; ADAM10 ctr: inactive; ADAM17 confirm: 13.2

Results for CC(Oc1ccc(Cl)cc1Cl)C(=O)Nc1ccc(O)cc1 (configuration not stated) ?
HGIII-sPLA2 inh: inactive; ADAM10 inh: inactive; FAS-TE inh: inactive; ADAM17 inh: 8.8; NR3A LBD binder: inactive; ADAM10 ctr: inactive; ADAM17 confirm: inactive

How did CCc1cc(/C(Cc2ccc3ccccc3n2)=N\O)c(O)cc1O do in these assays?
HGIII-sPLA2 inh: inactive; ADAM10 inh: inactive; FAS-TE inh: inactive; ADAM17 inh: 9.2; NR3A LBD binder: 29; ADAM10 ctr: 30; ADAM17 confirm: 22

What do the screens show for `Cc1ccc(C2=NNC(=O)C(P(=O)(c3ccccc3)c3ccccc3)C2)cc1` (configuration not stated)?
HGIII-sPLA2 inh: inactive; ADAM10 inh: inactive; FAS-TE inh: inactive; ADAM17 inh: 9.4; NR3A LBD binder: inactive; ADAM10 ctr: inactive; ADAM17 confirm: inactive

Results for COC(=O)C1=C(C)N=C2SCCC(=O)N2C1c1ccc(OC(=O)c2ccco2)cc1 (configuration not stated) ?
HGIII-sPLA2 inh: inactive; ADAM10 inh: inactive; FAS-TE inh: inactive; ADAM17 inh: 17.1; NR3A LBD binder: inactive; ADAM10 ctr: inactive; ADAM17 confirm: inactive

What do the screens show for `COc1ccc2nc(NC(=S)N(C)C)sc2c1`?
HGIII-sPLA2 inh: inactive; ADAM10 inh: inactive; FAS-TE inh: inactive; ADAM17 inh: 12.9; NR3A LBD binder: 24.0; ADAM10 ctr: inactive; ADAM17 confirm: inactive

Results for COc1ccc(OCc2nnc(SCC(=O)Nc3ccc(C)cc3)o2)cc1 ?
HGIII-sPLA2 inh: inactive; ADAM10 inh: inactive; FAS-TE inh: inactive; ADAM17 inh: inactive; NR3A LBD binder: inactive

How did CC(=O)c1cc(-c2csc(C=O)c2)c(=O)n2c1CCC2 do in these assays?
HGIII-sPLA2 inh: inactive; ADAM10 inh: inactive; ADAM17 inh: inactive
